Measurements from PubChem BioAssay (EPA / NIEHS).
Records with an inconclusive call do not appear. The source made the active and inactive calls. How the source made its calls: active means hit-call score of the fitted dose curve at least 0.9, where 1 is the maximum; inconclusive means response in the unintended direction; inactive means score below 0.9.

The molecules below were run on Cytochrome P450 2C19 (Homo sapiens) (UniProt P33261) (assay: CLD_CYP2C19_6hr: CellzDirect (CLD) Gene Expression Assay for xenobiotic metabolism (CYP2C19) at 6 hours (AID 2283678)).
Experimental: CLD_6hr is a cell-based, multiplexed-readout assay that uses hepatocyte, a human liver primary cell, with measurements taken at 6 hours after chemical dosing in a 96-well plate.CLD_CYP2C19_6hr is one of 16 assay component(s) measured or calculated from the CLD_6hr assay. It is designed to make measurements of mRNA induction, a form of inducible reporter, as detected with chemiluminescence signals by Quantitative Nuclease Protection Assay (qNPA) technology.Data from the assay component CLD_CYP2C19_6hr was analyzed at the endpoint, CLD_CYP2C19_6hr, in the positive analysis fitting direction relative to DMSO as the negative control and baseline of activity. Using a type of inducible reporter, gain-of-signal activity can be used to understand changes in the reporter gene as they relate to the gene CYP2C19. Furthermore, this assay endpoint can be referred to as a primary readout. To generalize the intended target to other relatable targets, this assay endpoint is annotated to the cyp intended target family, where subfamily is xenobiotic metabolism.
Human hepatocyte cultures were treated daily for two consecutive days with fresh dosing solutions containing appropriate concentrations of the 320 ToxCast chemicals (chemical identities were blinded to CellzDirect and other ToxCast collaborators), vehicle control (0.2% DMSO), and positive control inducers as summarized in Table 1. Due to the large number of treatment groups and chemicals examined, the ToxCast chemicals were divided into two groups (spanning two independent cultures of hepatocytes from separate donor preparations (Hu778: ToxCast plates 1 and 2; Hu776: ToxCast plates 3 and 4). Each preparation of human hepatocyte cultures was treated with respective vehicle control, medium only control, set of six positive controls/reference chemicals for the five hepatic receptor pathways, and a subset of eight of the ToxCast chemicals (indoxacarb, pyrithiobac-sodium, norflurazon, cyhalofop-butyl, methomyl, thiram, acetochlor, and propiconazole). These replicate data, coupled with internal replicates designed within the blinded ToxCast chemical library, provided additional data to evaluate interindividual differences between hepatocyte preparations and their potential impact on chemical profiles.Cell morphology and integrity were evaluated using phase-contrast microscopy as an indicator of hepatocyte cell health (Tyson & Green, 1987). Cultures for each treatment group (i.e., media, vehicle [0.2% DMSO], positive control inducers [multiple concentrations], and the ToxCast chemicals [multiple concentrations]) were observed and cell morphology was assessed relative to vehicle control cultures at each harvest time point (0, 6, 24, or 48 h). […] Images were evaluated at the conclusion of the study to assess changes in cell integrity and account for the effects of chemical exposure on uncharacteristic changes in concentration-dependent gene expression profiles. The results from these determinations of apparent cytotoxicity were annotated (yes/no) alongside the corresponding qNPA data for reference.At the conclusion of each treatment period, hepatocyte cultures (96-well) were washed with 1 volume of HBSS, lysed by addition of 25 ul ArrayPlate lysis buffer (HTG, Tucson, AZ), and 70 ul/well of Denaturation Oil, denatured by incubation at 95C for 10 min, and frozen at approximately -70C until analysis by nuclease protection assay (qNPA) (Roberts et al., 2007). For qNPA analysis, cell lysates were thawed at 50C for approximately 30 min, qNPA probes were added, and samples were incubated at 95C for 10 min to begin the detection process by denaturing the target RNA, dissociating the duplexes and secondary structure hybridization. At the conclusion of the hybridization period, S1 nuclease reagent was added to each sample to digest all nonprotected nucleotides at 50C for 60-90 min. […]

Sequence of Cytochrome P450 2C19 (Homo sapiens) (P33261 whole entry, looked up): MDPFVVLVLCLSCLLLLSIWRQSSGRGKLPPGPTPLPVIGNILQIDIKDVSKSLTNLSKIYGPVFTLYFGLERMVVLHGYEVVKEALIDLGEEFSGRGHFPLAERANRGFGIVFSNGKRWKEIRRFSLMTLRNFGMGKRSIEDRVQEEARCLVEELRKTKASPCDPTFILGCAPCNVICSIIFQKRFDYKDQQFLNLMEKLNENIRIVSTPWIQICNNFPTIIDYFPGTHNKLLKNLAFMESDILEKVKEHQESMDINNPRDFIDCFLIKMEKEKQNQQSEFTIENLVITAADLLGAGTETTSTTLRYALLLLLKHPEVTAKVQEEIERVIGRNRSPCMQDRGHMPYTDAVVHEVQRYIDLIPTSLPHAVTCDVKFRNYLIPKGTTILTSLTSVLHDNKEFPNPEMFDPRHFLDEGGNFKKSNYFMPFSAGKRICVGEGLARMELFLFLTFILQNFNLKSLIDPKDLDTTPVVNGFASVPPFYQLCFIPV

Row | Structure (SMILES) | outcome
1 | COC(=O)c1ccc(I)cc1S(=O)(=O)NC(=O)Nc1nc(C)nc(OC)n1 | inactive
2 | COC(=O)c1ccccc1C(=O)O | inactive
3 | COC(=O)c1ccc(CNS(C)(=O)=O)cc1S(=O)(=O)NC(=O)Nc1nc(OC)cc(OC)n1 | inactive
4 | COC(=O)CSc1cc(N=c2sc(=O)n3n2CCCC3)c(F)cc1Cl | inactive
5 | COc1c(Cl)ccc(Cl)c1C(=O)O | inactive
6 | CCCOC(=O)c1ccc(C(=O)OCCC)nc1 | inactive
7 | COC(=O)c1ccccc1S(=O)(=O)NC(=O)Nc1nc(OC(F)F)cc(OC(F)F)n1 | inactive
8 | CCCN(CCC)C(=O)SCC | inactive
9 | CCOC(=O)NCCOc1ccc(Oc2ccccc2)cc1 | inactive
10 | COCCO | inactive
11 | C#CCOC(=O)[C@@H](C)Oc1ccc(Oc2ncc(Cl)cc2F)cc1 | inactive
12 | O=C(O)C1(C(=O)Nc2ccc(Cl)cc2Cl)CC1 | inactive
13 | CC1(C)C(C=C(Cl)Cl)C1C(=O)OCc1cccc(Oc2ccccc2)c1 (centres undefined) | inactive
14 | CCCCC(CC)COC(=O)c1ccccc1C(=O)O (centres undefined) | inactive
15 | CCCCCOC(=O)COc1cc(N2C(=O)C3=C(CCCC3)C2=O)c(F)cc1Cl | inactive
16 | CCCOC(=O)NCCCN(C)C | inactive
17 | CCC(C)OC(=O)N1CCCCC1CCO (centres undefined) | inactive
18 | OB(O)O | inactive
19 | c1ccc2[nH]c(-c3cscn3)nc2c1 | inactive
20 | c1ccc(Nc2ccccc2)cc1 | inactive
21 | CCCCOC(=O)[C@@H](C)Oc1ccc(Oc2ccc(C(F)(F)F)cn2)cc1 | inactive
22 | CCCCCCC(C)OC(=O)COc1nc(F)c(Cl)c(N)c1Cl (centres undefined) | inactive
23 | COC(=O)c1cccc(C)c1S(=O)(=O)NC(=O)Nc1nc(OCC(F)(F)F)nc(N(C)C)n1 | inactive
24 | COc1nc(C)nc(NC(=O)NS(=O)(=O)c2ccccc2OCCCl)n1 | inactive
